# Molecular target: AT4G31550 (Arabidopsis thaliana, UniProt Q9SV15 228-325)
# Assay: DPI-ELISA; DPI-ELISA, streptavidin 384-well plate, 1-2 pmol biotinylated dsDNA per well, crude native E. coli extract, anti-His detection; buffer as in Brand et al. [46],; high values mean tight binding
# Conditions: tags: C-terminal His (pET-DEST42); label: 5' biotin on forward strand; dsDNA, one strand shown
# Chain of AT4G31550 (Q9SV15 228-325): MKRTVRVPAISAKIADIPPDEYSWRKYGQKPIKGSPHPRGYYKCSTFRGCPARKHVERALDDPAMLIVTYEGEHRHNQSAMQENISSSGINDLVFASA
row,Sequence,binding signal
1,AAAAAACCGGCACGATTTGGATATTCAAAA,0.64 ± 0.113 absorbance
2,AAAAAATGAATCAATTTTTGGGCTTTAAAA,0.52 ± 0.113 absorbance
3,AAAAAAGGAAAACGAGTTCATCTGGTAAAA,0.585 ± 0.134 absorbance
4,AAAAAACTGGATGCGCTCACCAGTTAAAAA,0.52 ± 0.099 absorbance
5,AAAAAAGGCTCCGGCCCCCAATCGCAAAAA,0.61 ± 0.0566 absorbance
6,AAAAAATAGTACCGCTAATGGCTGACAAAA,0.605 ± 0.12 absorbance
7,AAAAAAAACTCCCATACTACAACCGAAAAA,0.53 ± 0.099 absorbance
8,AAAAAACTGCTAATCGGTGACCCGATAAAA,0.745 ± 0.00707 absorbance
9,AAAAAAGGTCCAGTCCACGTCATCAGAAAA,1.84 ± 0.431 absorbance
10,AAAAAACGTATTGATGTCTATTTCAAAAAA,0.575 ± 0.0919 absorbance
11,AAAAAAGGGGTCCTTTTCCAATGTCTAAAA,0.605 ± 0.0495 absorbance
12,AAAAAAGATTGACTCGTCTTACTCGAAAAA,3.08 ± 0.742 absorbance
13,AAAAAACATTCCTAGTTCATGTTACTAAAA,0.665 ± 0.134 absorbance
14,AAAAAAGAAATACCAGAAACTATCATAAAA,0.705 ± 0.219 absorbance
15,AAAAAATAAGTAACCGAACGAAACTCAAAA,0.75 ± 0.269 absorbance
16,AAAAAACCCATCCTTCGTTCCATCGTAAAA,0.76 ± 0.141 absorbance
17,AAAAAACTCGACATAGAATGCGGAAAAAAA,0.655 ± 0.106 absorbance
18,AAAAAAACGATACGGTATCTAGAAAA,0.525 ± 0.0495 absorbance
19,AAAAAAACGCTATATATTGGTGCTAGAAAA,0.695 ± 0.134 absorbance

row,Sequence,binding signal
1,AAAAAAATGATTGCCAATGCTCGCAAAAAA,0.73 ± 0.156 absorbance
2,AAAAAATCTGTTCTCGTTTCCCCTTCAAAA,0.805 ± 0.262 absorbance
3,AAAAAAACTTTCTATTCTGGATAAGTAAAA,0.625 ± 0.134 absorbance
4,AAAAAAACTCTCCGGGTACAATTGCAAAAA,0.605 ± 0.205 absorbance
5,AAAAAAACCGCGTCGCGGCCCGGGAAAA,0.5 ± 0.113 absorbance
6,AAAAAAGTATAACGTGTTGTTGACCGAAAA,3.455 ± 0.0212 absorbance
7,AAAAAATTCCTGTCCGCTCTCGCTCCAAAA,0.685 ± 0.148 absorbance
8,AAAAAAACCGATTACCATTTTTACTGAAAA,0.695 ± 0.148 absorbance
9,AAAAAACTGGCGACTGCCAGTGGTAGAAAA,0.385 ± 0.0354 absorbance
10,AAAAAAGTCTGCGTCCTACCCCATTCAAAA,1.04 ± 0.184 absorbance
11,AAAAAACTTCTAGTTTATGCTTCCGTAAAA,0.69 ± 0.141 absorbance
12,AAAAAATCATTTTATTTTGCCTTTCTAAAA,0.56 ± 0.127 absorbance
13,AAAAAATATCGGGCACGGTCTTGTCTAAAA,0.585 ± 0.0495 absorbance
14,AAAAAACCCGCCGTCGTGATTATCACAAAA,0.73 ± 0.0707 absorbance
15,AAAAAATAGGCGTTATGGCTAACACCAAAA,0.685 ± 0.106 absorbance
16,AAAAAACATTGATAAAATCTCCAGGCAAAA,0.63 ± 0.141 absorbance
17,AAAAAATGACCAGGCCTCGAGCAAAAA,0.665 ± 0.0636 absorbance
18,AAAAAATGGTTTCAATTTTCCGTCCGAAAA,0.405 ± 0.0778 absorbance
19,AAAAAACCGAGTGTTGCCAGTTGCAGAAAA,0.655 ± 0.0919 absorbance
